Drawing on the OligoGym collection, this text covers sensor-assay potency score (higher = more potent) for 21 sequences.
Also: reference of the scale not given here.

For one assay, the target named is TEAD3. Put plainly: pooled miR-30 sensor sort-seq; sequence = guide strand. The conditions noted are these: shRNA.
In turn, TCTGACAGGATGATCTTCCGCC showed a sensor-assay potency score (higher = more potent) of 0.971.
On to TATAGCGTGCAATCAACTCATT, for which the sensor-assay potency score (higher = more potent) was -1.09.
In the case of TTTAATATAGCGTGCAATCAAC, the sensor-assay potency score (higher = more potent) is -1.47.
Consider TTGAGGTCGGCCCAGAACTTGA, for which the sensor-assay potency score (higher = more potent) was -1.66.
The same measure, in the same setting: to TTGATCATGTACTCGCACATGG belongs 0.181; to TTTCTCGTCCGAGTCTTCCCCG, -0.491; to TTCTCGTCCGAGTCTTCCCCGT, -0.997.
TACTCCCGCACCTTCTTCCGAG: the sensor-assay potency score (higher = more potent) is -0.896.
Same read-out and setting: then TTTGCCAAAGGAGCACACCTTG, with -1.16; and TATGCAAACAGTGAGGACCTTC, with -0.217.

A further assay has as its target TECPR1. Described as above. The conditions noted are these: shRNA.
For the sequence TTGGTCTCGTTCAGCACTGGGA, the sensor-assay potency score (higher = more potent) was -0.998.
TTCCACTTCTTGTCTTTCGTGT had a sensor-assay potency score (higher = more potent) of 0.613.
On the same count and under the same terms, to TCACCAACCATCTCAATCCAAC belongs -1.66; to TTCTTGTCTTTCGTGTAGGTGG, -0.581; to TAGATGTTACTGGTGCTGCTGG, -0.642.
The same measure, in the same setting: then TTGTCTTTCGTGTAGGTGGCGG, with -0.464; and TTCCACGGTATCTTCTGCGGTC, with -0.344; and TGTGGTACCAGCAGTCACCGGC, with 0.193.
TTGTTGGACACGTGCTCCCAGC came in with a sensor-assay potency score (higher = more potent) of -1.68.
The same measure, in the same setting: then TTGAGGTCAATATTGGTCCAGG, with -0.869; and TATGAGGCAGGGAAGTCGCTGG, with -0.217.
